“And” between values parts separate entries of the source, which are not always exact repeats. Equal values may be shown once. Results filed as inconclusive are left out. The source made the active and inactive calls. The calls were made as follows: active = hit-call score of the fitted dose curve at least 0.9, where 1 is the maximum; inconclusive = response in the unintended direction; inactive = score below 0.9.
target: Cellular tumor antigen p53 (Homo sapiens) (UniProt P04637); assay: TOX21_p53_BLA_p3_ratio: Tox21 HCT-116 p53 Agonism Beta-lactamase Assay, Ratio, Phase 3 (AID 2283596)
Excerpt: TOX21_p53_BLA_p3 is a cell-based, single-readout assay that uses HCT116, a human intestinal cell line, […] in a 1536-well plate.TOX21_p53_BLA_p3_ratio is an assay readout measuring reporter gene via receptor activity and designed using inducible reporter (beta lactamase induction) detected with GAL4 b-lactamase reporter gene. The signal is derived from the ratio of cleaved (ch2) to uncleaved (ch1) reporter gene substrate used as the measure of target activity.Data from the assay component TOX21_p53_BLA_p3_ratio was analyzed into 1 assay endpoint. This assay endpoint, TOX21_p53_BLA_p3_ratio, was analyzed in the positive analysis fitting direction relative to DMSO as the negative control and baseline of activity. Using a type of inducible reporter, gain-of-signal activity can be used to understand changes in the reporter gene as they relate to the gene TP53. Furthermore, this assay endpoint can be referred to as a primary readout, because this assay has produced multiple assay endpoints where this ratio serves a reporter gene function to understand target activity. To generalize the intended target to other relatable targets, this assay endpoint is annotated to the DNA binding intended target family, where the subfamily is tumor suppressor.
Thawing Method: Place 14 mL of pre-warmed thaw medium into a 15 mL of conical tub. Remove the vial of cells to be thawed from liquid nitrogen and thaw rapidly by placing at 37C in a water bath with gentle agitation for 1-2 minutes. Decontaminate the vial by wiping with 70% ethanol before opening in a biological safety cabinet. Transfer the vial contents drop-wise into 14 mL of thaw medium in a sterile 15-mL conical tub. Centrifuge cells at 900 rpm for 4 minutes and resuspend in thaw medium. Transfer contents to the T75 tissue culture flask containing Thaw Medium and place flask in a humidified 37C/5% CO2 incubator. Switch to growth medium at first passage.Propagation Method: Aspirate medium, rinse once in DPBS, add 0.25% Trypsin/EDTA and swirl to coat the cell evenly. Add an equal volume of Growth Medium to inactivate Trypsin after 2-3 minutes incubation at 37C. Centrifuge cells at 900 rpm for 4 minutes and resuspend in growth medium. Cell should be passage or fed at least twice a week.Assay Protocol: Harvest cells from culture in growth medium and resuspend in assay medium. 2.2 Dispense 4000 cells/5 uL/well into 1536-well black/clear bottom plates using a Multidrop dispenser. After the cells were incubated at 37C for 5 hours, 23 nL of compounds dissolved in DMSO were transferred to the assay plate by a PinTool resulting in a 217-fold dilution. Incubate the plates for 16 hours at 37C, 5% CO2. Add 1 uL of 6X LiveBLAzer FRET B/G (CCF4-AM) Substrate Mixture to each well using a BioRAPTR dispenser and incubate the plates at room temperature for 2 hours. Measure fluorescence intensity at 460 and 530 nm emission and 405 nm excitation by an Envision detector. Data is expressed as the ratio of 460nm/530nm emissions. Add 4 uL of Cell-titer Glo to each well using BioRAPTR and incubate the plates at room temperature for 2 hours. Measure fluorescence intensity by a VewLux plate reader.

Cellular tumor antigen p53 (Homo sapiens), sequence (P04637 whole entry, looked up, the tested form may be a part): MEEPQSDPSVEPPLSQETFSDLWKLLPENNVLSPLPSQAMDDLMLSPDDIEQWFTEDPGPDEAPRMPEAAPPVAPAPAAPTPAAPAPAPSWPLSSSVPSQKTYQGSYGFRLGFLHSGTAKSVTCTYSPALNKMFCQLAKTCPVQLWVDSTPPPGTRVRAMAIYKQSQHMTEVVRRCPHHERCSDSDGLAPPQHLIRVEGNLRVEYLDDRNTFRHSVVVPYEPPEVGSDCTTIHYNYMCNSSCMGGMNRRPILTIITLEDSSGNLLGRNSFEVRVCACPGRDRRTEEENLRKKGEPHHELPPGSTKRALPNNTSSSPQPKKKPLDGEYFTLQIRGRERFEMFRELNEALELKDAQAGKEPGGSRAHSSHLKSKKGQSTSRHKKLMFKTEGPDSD

Compound | outcome | AC50
CN(C)c1ccc(N=NS(=O)(=O)O)cc1 | inactive | –
CCOCCOCCOCCO | inactive | –
On1ccccc1=S | inactive | –
COc1ccc(/C=C/S(=O)(=O)NC(=O)c2ccc(C)cc2Cl)cc1 | – | 29 µM (active)
COc1ccc(-n2nc(C(F)F)cc2-c2ccc(S(C)=O)cc2)cc1 (stereo not given) | inactive | –
CC1=CC(=O)CC(C)(C)C1 | inactive | –
C1=CCCC=CCCC=CCC1 | inactive | –
CCCCCCCCCCCCCCCO | inactive | –
CCOCCO | inactive | –
Cc1ccc(S(=O)(=O)O)cc1C | inactive | –
O=c1n(CC2CO2)c(=O)n(CC2CO2)c(=O)n1CC1CO1 (stereo not given) | – | 26.8 µM (active) and 19.6 µM (active)
Nc1cccc(N)c1 | inactive | –
COc1ccc2sc(C(=O)Nc3nnn[nH]3)c(OC(C)C)c2c1 | inactive | –
Cc1ccc(O)cc1 | inactive | –
CCCCCCCCCCCCc1ccccc1 | inactive | –
CC(C)CCCCCCOC(=O)c1ccc(C(=O)OCCCCCCC(C)C)c(C(=O)OCCCCCCC(C)C)c1 | inactive | –
NC(=O)NO | inactive | –
CCCCCCCCO | inactive | –
C[C@](N)(Cc1ccc(O)c(O)c1)C(=O)O | inactive | –
CC(C)c1cccc(C(C)C)c1N1C(=O)c2ccc(O)cc2C1=O | inactive | –

Compound | outcome | AC50
COc1cccc(-c2ccc(/C=C\CN3CCCCCC3)cc2Cl)c1 | inactive | –
Fc1ccccc1[C@@H](F)COC1CCC(Nc2ncnc3[nH]ncc23)CC1 (stereo not given in full) | inactive | –
CC(C)=CCC/C(C)=C\CO | inactive | –
CC(C)CC(C)(O)C#CC(C)(O)CC(C)C (stereo not given) | inactive | –
CCNc1ccccc1 | inactive | –
C=CC(=C)CCC=C(C)C | inactive | –
CCc1cc(SCc2sc(-c3ccc(C(F)(F)F)cc3)nc2CN2CCN(c3ccc(OC)cc3)CC2)ccc1OCC(=O)O | – | 59.9 µM (active)
Cc1ccc(N)cc1O | inactive | –
CC[C@H]1OC(=O)[C@H](C)[C@@H](O[C@H]2C[C@@](C)(OC)[C@@H](O)[C@H](C)O2)[C@H](C)[C@@H](O[C@@H]2O[C@H](C)C[C@H](N(C)C)[C@H]2O)[C@](C)(O)C[C@@H](C)C(=O)[C@H](C)[C@@H](O)[C@]1(C)O | inactive | –
CC[C@H](C)C(=O)O[C@H]1C[C@@H](C)C=C2C=C[C@H](C)[C@H](CC[C@@H]3C[C@@H](O)CC(=O)O3)[C@H]21 | inactive | –
CC(=O)c1ccc2c(c1)[C@H](NC(=O)c1ccc(F)cc1)[C@@H](O)C(C)(C)O2 | inactive | –
COC(=O)c1ccccc1O | inactive | –
CCCN(C1CCN(C(=O)C2CCNCC2)CC1)[C@@H]1CCc2ccc(OC)cc2C1 | inactive | –
CCN(C(=O)c1cc(C)cc(OC[C@H](C)Nc2ccncc2)c1)C(C)C | inactive | –
O=C1OC(=O)C2C3C=CC(C3)C12 (stereo not given) | inactive | –
O=C(OC[C@H]1O[C@@H](OC(=O)c2cc(O)c(O)c(OC(=O)c3cc(O)c(O)c(O)c3)c2)[C@H](OC(=O)c2cc(O)c(O)c(OC(=O)c3cc(O)c(O)c(O)c3)c2)[C@@H](OC(=O)c2cc(O)c(O)c(OC(=O)c3cc(O)c(O)c(O)c3)c2)[C@@H]1OC(=O)c1cc(O)c(O)c(OC(=O)c2cc(O)c(O)c(O)c2)c1)c1cc(O)c(O)c(OC(=O)c2cc(O)c(O)c(O)c2)c1 | – | 11.2 µM (active) and 5.34 µM (active)
C1N2CN3CN1CN(C2)C3 | inactive | –
CC(C)(O)c1coc(S(=O)(=O)NC(=O)Nc2c3c(cc4c2CCC4)CCC3)c1 | inactive | –
CC[C@H]1CC[C@H](NCc2cc3c(cc2OC)[C@H]2C[C@H]2C(=O)N3C)[C@H](c2ccccc2)N1 | – | 13.3 µM (active)
CC(O)CN(CCN(CC(C)O)CC(C)O)CC(C)O (stereo not given) | inactive | –

Source: PubChem BioAssay (EPA / NIEHS)
